Experimental data published in ChEMBL document CHEMBL4888484, “Replenishing the malaria drug discovery pipeline: Screening and hit evaluation of the MMV Hit Generation Library 1 (HGL1) against asexual blood stage Plasmodium falciparum ,using a nano luciferase reporter read-out” (2022).
Among all 4,800 compounds or so, about 410 (8.5%) showed an effect of 50% or more. The sample holds strong results, similar compounds and a random draw of the others, so the mix is not that of the screen.

What follows are molecules tested on Plasmodium falciparum (assay: Confirmatory screen in NF54 pLDH assay, in single point, at 2uM, 72h). Conditions: timepoint 72 hour.
Type: functional, Erythrocyte

First: O=C(N[C@@H]1CC=C(c2ccc(F)cc2)CC1)c1nc2n(n1)CCCN2
Second: Cc1cc(C(=O)Nc2nc(-c3ccc4c(c3)CCC4)n[nH]2)no1
The “% Inhibition” value of the first is higher: 10% for the first, 7% for the second.

First: c1ccc2[nH]c(Nc3nc4ccccc4s3)nc2c1
Second: O=C(Nc1[nH]c(=O)ncc1F)c1cccc2ccccc12
The “% Inhibition” value of the first is lower: 14% for the first, 72% for the second.

Compared with COc1ccc(CNC(=N)NS(=O)(=O)c2ccc(OC)c(OC)c2)c(OC)c1, COc1ccc2cccc(NC(=O)c3cc(-c4cc(OC)c(OC)c(OC)c4)n[nH]3)c2n1 is higher in “% Inhibition” value: 11% for the first, 51% for the second.

Going from Cc1cc(Br)ccc1CNC(=O)CN1CCCCC1=O to COc1cccc2c(=O)c3c([nH]c12)CCN(CC(=O)NCc1ccccc1Cl)C3, the “% Inhibition” value rises from 13% to 37%.

First: Cn1ccc(NC(=O)c2cccc3ccccc23)n1
Second: CC(=O)Nc1ccc(-c2cn3c4ccccc4ccc3[n+]2C)cc1
The “% Inhibition” value of the first is lower: 4% for the first, 67% for the second.

First: O=C1c2ccccc2C(c2ccc(NC(=O)c3cccc4ccccc34)cc2)(c2ccc(NC(=O)c3cccc4ccccc34)cc2)c2ccccc21
Second: CC(=O)c1ccc(NC(=O)Cn2c(-c3ccccc3)nc(C)cc2=O)cc1
The “% Inhibition” value of the first is higher: 42% for the first, 10% for the second.

First: COc1cc(C(=O)Nc2[nH]c(=O)ncc2F)ccc1Cl
Second: O=C(Nc1[nH]c(=O)ncc1F)c1cc(F)c(F)cc1Br
The “% Inhibition” value of the first is lower: 68% for the first, 86% for the second.

Going from O=C(Nc1ccccc1-c1nnc[nH]1)c1ccc(F)c(Cl)c1 to COc1ccc(C(=O)Nc2ccc3c(c2)C(=O)Nc2cccnc2O3)cc1OC, the “% Inhibition” value rises from 2% to 26%.

Going from COc1cc2c(cc1-c1cccnc1)CCC(=O)N2C to COc1ccc(N(C)S(=O)(=O)c2ccsc2-c2nc(-c3cccnc3)no2)cc1Cl, the “% Inhibition” value rises from -22% to -2%.

Compared with CCc1c[nH]c(CNC(=O)C2(C(=O)NC3CC3)CCC2)n1, CC(C)(C)N(CC(N)=O)CC(=O)NC(=O)NC1CCCCC1 is higher in “% Inhibition” value: 7% for the first, 8% for the second.

Compared with CCC[C@H](C)c1nc(N2CCN(C(=O)Cc3ccc(OC)cc3)CC2)c2cnn(-c3ccccc3)c2n1, CCn1cc(C(=O)O)c(=O)c2cc(F)c(N3CCN(S(=O)(=O)c4ccccc4)CC3)cc21 is lower in “% Inhibition” value: 9% for the first, -6% for the second.

First: CC(=O)Nc1ccc(NC(=O)CCC(C)C)cc1
Second: CCc1ccc(NC(=O)Cn2c(=O)ncc3cc(S(=O)(=O)N4CCCC[C@@H]4C)ccc32)cc1
The “% Inhibition” value of the first is lower: -6% for the first, 11% for the second.

Going from CCOc1cccc2c1OC1(C)C(C(=O)Nc3ccc(C)cc3C)C2NC(=O)N1c1ccccc1 (stereo not drawn) to Cc1ccc(C)c(NC(=O)N2CC(n3cnnc3-c3ccccc3)C2)c1, the “% Inhibition” value rises from -7% to 0%.

Compared with O=C1[C@@H]2C[C@@H](CN2C(=O)c2cncnc2)Oc2ccccc2N1Cc1cccnc1, COCc1cc2nn(CC(=O)Nc3ccc4c(c3)OCO4)c(=O)n2c(-c2ccccc2)n1 is higher in “% Inhibition” value: 6% for the first, 12% for the second.

Going from O=C(O)C[C@H](NC(=O)c1cscn1)c1ccc(Cl)s1 to COc1ccc(Nc2nc(C(=O)Nc3ncc(C)s3)cs2)cc1OC, the “% Inhibition” value rises from -23% to 13%.

Compared with O=S(=O)(c1cccnc1)N(CC1CCCCC1)c1cnccn1, c1cc(CN2CCN(C3CCCCCC3)CC2)ccn1 is lower in “% Inhibition” value: 10% for the first, -17% for the second.

First: COc1ccc(-c2cc(C(=O)Nc3ncc[nH]3)n[nH]2)cc1OC
Second: COc1cc(NC(=O)c2cc(-c3cccc4ccccc34)[nH]n2)cc(OC)c1OC
The “% Inhibition” value of the first is higher: 22% for the first, 10% for the second.

First: Cc1ccnc2nc(C(=O)N(CC3CC3)CC(F)(F)F)nn12
Second: Cc1ccc(-c2nn3c([C@H]4CCCN(C)C4)nnc3s2)cc1C
The “% Inhibition” value of the first is higher: 10% for the first, -8% for the second.

Compared with Oc1cccc(CN[C@H]2CCCc3occc32)c1Cl, O=C(N[C@H]1CCCc2occc21)c1ccco1 is lower in “% Inhibition” value: 83% for the first, 7% for the second.

Compared with CC(O)CC(C)(C)CNC1CCCc2occc21 (stereo not drawn), Cc1ccc(CNC(=O)[C@@H](C)C2CCOCC2)cc1C is higher in “% Inhibition” value: -9% for the first, 7% for the second.

Compared with CCOC(=O)Oc1c(OC)cc(C(=O)Nc2ccc3c(c2)sc(=O)n3C)cc1OC, CCOc1cc(C(=O)Nc2ccc3nc4c(c(Nc5ccc(OC)c(OC)c5)c3c2)CCCC4)cc(OCC)c1OCC is higher in “% Inhibition” value: 15% for the first, 103% for the second.

Going from COC(=O)c1cc(S(=O)(=O)NCCc2csc(C)n2)cc(F)c1F to Cc1cc(=O)n2ncc(C(=O)Nc3ccc(F)cc3F)c2[nH]1, the “% Inhibition” value rises from -8% to 10%.

Going from CCN(C(=O)[C@H]1CCN(C)[C@@H](C)C1)C1CCCC1 to CN1CCC(N2CCC(CN(Cc3ccncc3)Cc3c(F)cccc3Cl)CC2)CC1, the “% Inhibition” value rises from 11% to 99%.

Compared with Cc1cn(Cc2ncc(C(F)(F)F)cc2Cl)c(=O)[nH]c1=O, Cc1cc2nc(C(=O)NC3CCN(Cc4ccccc4)CC3)c(=O)n(C)c2cc1C is higher in “% Inhibition” value: -18% for the first, -6% for the second.

Compared with N#Cc1ccc(NC(=O)[C@](F)(OC(F)(F)C(F)(F)C(F)(F)F)C(F)(F)F)cc1, CCn1cc(C#N)c(=O)c2cc(F)c(N3CCN(Cc4ccccc4)CC3)cc21 is higher in “% Inhibition” value: -2% for the first, 78% for the second.

Going from Cc1cc(CN(C)c2cc(C3CC3)nc(N(C)Cc3cc(C)on3)n2)no1 to CN(Cc1ccc(-c2ccccc2)cc1)c1cc([C@H]2C[C@@H](N)C2)nc(N)n1, the “% Inhibition” value rises from -11% to 54%.

First: CC(=O)N1c2c(C)cccc2[C@@H](C)CC1(C)C
Second: CC(C)C[C@@H]1N[C@H](C(=O)NCCN(C)C)Cc2c[nH]c3cccc1c23
The “% Inhibition” value of the first is higher: 16% for the first, -19% for the second.

First: CCn1cc(-c2nc(-c3ccccc3C)no2)c(=O)c2cc(F)c(N3CCCCC3)cc21
Second: Cc1cccc(-c2nc(C[N+]3(Cc4nc(-c5cccc(C)c5)oc4C)CCCC3)c(C)o2)c1
The “% Inhibition” value of the first is lower: 42% for the first, 55% for the second.

First: Cc1ccc(S(=O)(=O)Cc2nc(-c3ccc(C(=O)Nc4c(C)cccc4C)cc3)oc2C)cc1
Second: CCNC(=O)c1ccc(-c2nc(CS(=O)(=O)c3ccccc3)c(C)o2)cc1
The “% Inhibition” value of the first is higher: 13% for the first, -10% for the second.

Going from O=S1(=O)CCN(C2CCN(Cc3c(F)cccc3F)CC2)CC1 to c1ccc(N2CCN(C3CCN(Cc4ccncc4)CC3)CC2)cc1, the “% Inhibition” value falls from 14% to -2%.

First: COc1ccc(CN(Cc2ccncc2)CC2CCN(C3CCN(C)CC3)CC2)c(F)c1
Second: c1ccc(CCc2nnc3n2CCOC3)cc1
The “% Inhibition” value of the first is higher: 93% for the first, 3% for the second.

In the case of O=C1NC2(CCCC2)Nc2ccccc21, the “% Inhibition” value is reported as 2%.
